# Results reported in PubChem BioAssay AID2018 (Sanford-Burnham Center for Chemical Genomics, 2009).
# The whole screen tested about 1,200 compounds, of which about 600 (50%) were called active. So high a share suggests a set chosen from earlier hits. The list shows a part of the results. Entries with a potency or affinity are not part of this list. Unmarked numbers belong to inactive results. Cut-off read from the data, not from the text of the source: active = inhibition above about 42%; inactive = the rest.
# Target: SUMO-conjugating enzyme UBC9 (Homo sapiens) (UniProt P63279)
# Assay: SUMOylation inhibitor hit validation, confirmation, SUMOylation inhibitor project, biochemical, AlphaScreen (AID 2018)
# Settings: AlphaScreen in vitro SUMOylation assay; at 35 µM; hits give high values
# SUMO-conjugating enzyme UBC9 (Homo sapiens), sequence (P63279 whole entry, looked up): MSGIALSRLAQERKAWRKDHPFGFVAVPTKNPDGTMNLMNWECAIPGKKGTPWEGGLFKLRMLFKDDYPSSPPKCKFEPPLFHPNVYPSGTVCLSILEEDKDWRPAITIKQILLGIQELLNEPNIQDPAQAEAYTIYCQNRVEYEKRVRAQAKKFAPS
row,SMILES,inhibition
1,CCc1ccc(S(=O)(=O)Nc2ccc(O)c3ccccc23)cc1,38.3%
2,O=C(NCc1ccccc1)Nc1cccn(Cc2ccccc2Cl)c1=O,20.8%
3,COCCN=c1scc(-c2ccco2)n1/N=C/c1ccc(O)c(O)c1O,82.6% (active)
4,COc1ccccc1C(=O)Nc1sc2c(c1C(=O)NCc1ccco1)CCCC2,35.7%
5,CCN(CC)Cc1c(O)ccc2c(=O)c(Oc3ccccc3OC)coc12,3.9%
6,CCOC(=O)c1sc(NC(=O)c2cccc(S(=O)(=O)N3CCc4ccccc43)c2)c(C#N)c1C,33.4%
7,Cc1cccc(NC(=O)CC2Nc3cccc4cccc(c34)NC2=O)c1 (stereo not drawn),28.8%
8,COC(=O)c1cc2c(C)[nH]c(C)c2cc(C(=O)OC)c1=O,13.6%
9,Oc1ccc(C2Nc3cccc4cccc(c34)N2)c(O)c1,86.1% (active)
10,Cc1ccc(NC2=CC(=O)C(=O)c3ccccc32)cc1,100% (active)
11,CC1N(C)c2cccc3cccc(c23)N1C,49.8% (active)
12,COc1ccc(S(=O)(=O)C(C#N)c2nc3ccccc3nc2N2CCCC(C)C2)cc1 (stereo not drawn),49.9% (active)
13,COc1ccc2nc3cccc(OC)c3nc2c1,-22.2%
14,Cc1ccc(-c2nc3cc(N)ccc3o2)cc1,11.5%
15,O=C(N/N=C/c1ccc(-c2ccc(Cl)c(C(=O)O)c2)o1)c1cc2c(ccc3ccccc32)o1,102% (active)
16,CCC(=O)c1ccccc1OCCSc1nc(C)cc(=O)[nH]1,10.6%
17,CN1C(=O)c2cccc3c(S(=O)(=O)NCc4ccco4)ccc1c23,5%
18,O=c1oc2cc(O)ccc2cc1-c1ccc(F)cc1,15.5%
19,O=C(NCc1ccccc1)Nc1cccn(Cc2ccc(Cl)cc2)c1=O,-10.4%
20,Nc1ccc2nn(-c3cccc4ccccc34)nc2c1,43.5% (active)
21,COc1ccc2nc(-c3ccco3)c(-c3ccco3)nc2c1,76.8% (active)
22,O=C(Nc1cccnc1)c1cc2cc(Br)ccc2oc1=O,34.9%
23,COc1ccc(S(=O)(=O)C(C#N)c2nc3ccccc3nc2N2CCCCC2)cc1 (stereo not drawn),42.8% (active)
24,C/C(=C\C(=O)c1ccccc1)Nc1ccc(O)cc1,18.7%

row,SMILES,inhibition
1,COc1ccc2nc(/C(C#N)=C\c3ccc(C(=O)O)cc3)[nH]c2c1,21.7%
2,Clc1ccc(C2=CSC3=Nc4cccc5cccc(c45)N23)cc1,101% (active)
3,CC(C)(C)c1ccc(C(=O)NNc2cc(N3CCOCC3)nc(N3CCOCC3)n2)cc1,23.5%
4,COc1cc(/C=C2/C(=O)N(c3ccc([N+](=O)[O-])cc3)N=C2N2CCOCC2)ccc1O,68.6% (active)
5,O=C1/C(=C\c2ccco2)SC(=S)N1C1CCS(=O)(=O)C1 (stereo not drawn),39.6%
6,O=C(NCCc1csc(-c2ccccc2)n1)c1c(F)cccc1Cl,-8.6%
7,COc1ccc(Br)cc1CNc1ccc(O)cc1,63.1% (active)
8,CCOC(=O)NC(=O)COC(=O)c1ccc(O)cc1,24.8%
9,Cc1c(C(=O)c2ccc(Cl)cc2[N+](=O)[O-])c2ccccn2c1CCC#N,17.8%
10,COc1cc([N+](=O)[O-])cc(/C=N/NC(=O)C(C)Nc2cccc3ccccc23)c1O (stereo not drawn),-212%
11,Cc1ccccc1S(=O)(=O)Nc1nc2ccccc2nc1N1CCc2ccccc2C1,-43.2%
12,CN(C)/C=C1\Oc2ccc3ccccc3c2C1=O,-1.5%
13,O=C(CC1Nc2cccc3cccc(c23)NC1=O)Nc1ccccc1 (stereo not drawn),30.7%
14,CN(C(=S)Nc1cccnc1)c1ccc(O)cc1,19.3%
15,O=C1C(Cl)=C(N2CCN(c3ccccc3[N+](=O)[O-])CC2)C(=O)c2ccccc21,101% (active)
16,CC1(C)Nc2ccc(O)cc2-c2c1ssc2=S,59.8% (active)
17,Cn1nccc1NC(=O)Nc1cccc(Br)c1,-0.2%
18,Cc1ccc(-n2cccn2)c([C@@H]2C[C@H]3CN(C)C(=O)[C@]34CCCN24)c1,8.1%
19,Cc1cc(C)c(C(N)=O)c(Nc2cccc3ccccc23)n1,24.4%
20,Cc1ccc(/C=c2\sc3nc(-c4ccco4)nn3c2=O)o1,83.3% (active)
21,O=C(CSc1ncccn1)NCc1ccc2c(c1)OCO2,-9.4%
22,N#Cc1c(-c2cccc(Br)c2)cc(-c2ccco2)[nH]c1=O,54% (active)
23,Oc1cccc2c(NC(=S)Nc3ccc(SC(F)F)cc3)cccc12,36.5%
24,Cc1ccc(N=C2NC(=O)/C(=C\c3ccco3)S2)cc1,44.4% (active)

row,SMILES,inhibition
1,CC(C)N(C(=O)Nc1ccc2nccnc2c1)C(C)C,44.2% (active)
2,COc1cc(CNc2ccc(O)cc2)cc(Br)c1OCc1ccccc1,89.1% (active)
3,CCN(C(=S)Nc1cc(S(=O)(=O)N2CCOCC2)ccc1Cl)c1cccc2ccccc12,11.1%
4,CCc1cccc(NC(=S)Nc2cccc3ccccc23)c1,15%
5,C=CCN1C(=O)N(CC=C)c2cccc3cccc1c23,-10.4%
6,Fc1ccc(NC(=S)Nc2cccc3cnccc23)cc1,9.9%
7,COc1ccc(C2=NN(C(=O)c3cccs3)C(c3ccccc3O)C2)cc1 (stereo not drawn),27.7%
8,O=C(O)CCCN1C(=O)/C(=C/C=C/c2ccco2)SC1=S,100% (active)
9,Oc1ccc(Br)cc1CNc1cccc2cccnc12,61.8% (active)
10,CC(=O)c1ccc2cccc3c2c1N=CN3C,13.7%
11,COc1cc(OC)cc(-c2nc(-c3ccccc3)no2)c1,-70.2%
12,CNc1nnc(-c2cc3ccccc3oc2=O)s1,28.9%
13,COc1ccc(S(=O)(=O)N(C)c2ccc(C(=O)NCc3ccccn3)cc2)cc1,4.9%
14,Cc1ccccc1N=Cc1cc2c(cc1[N+](=O)[O-])OCO2,43.9% (active)
15,CC(C)CNC1=CC(=O)CC(c2ccco2)C1 (stereo not drawn),0.4%
16,CC1=NN(c2ccccc2)C(=O)/C1=C/c1ccc(Cl)cc1,58.2% (active)
17,CCN1C(=O)c2cccc3c(N)ccc1c23,50% (active)
18,Nc1nnc(-c2cc3c(ccc4ccccc43)oc2=O)s1,46.1% (active)
19,COc1ccc(C(N)c2nccc3cc(OC)c(OC)cc23)cc1OC (stereo not drawn),22.1%
20,COc1ccc2c(c1)Cc1sc(NC(=O)c3ccccc3)nc1-2,34.5%
21,O=C(Cc1cccs1)N/N=C/C=C\c1ccco1,26%
22,COc1ccc2cc3c(N)nn(C(=O)Cc4ccc(Cl)cc4)c3nc2c1,19.7%
23,Cc1ccc(NC(=O)Nc2ccno2)cc1,-5.1%
24,CC(C)CC(=O)Nc1ccc(C(=O)Cn2nc(C(=O)O)c3ccccc3c2=O)cc1,36%

row,SMILES,inhibition
1,COc1ccc(-n2c3nc4ccccc4nc3c3c(=N)oc(C)nc32)cc1,64% (active)
2,CC(=O)c1cccc(NC(=S)Nc2cccc3ccccc23)c1,-7.4%
3,O=C(O)c1cc(Cl)c(Cl)cc1C(=O)Nc1cccc2ncccc12,9.9%
4,S=c1[nH]nc(-c2cccnc2)n1/N=C/C=C/c1ccco1,15.4%
5,COCCn1c(-c2ccco2)nc2nc3ccccc3nc21,19.2%
6,C=CCOC(=O)C(C#N)c1nc2ccccc2nc1N1CCN(Cc2ccccc2)CC1 (stereo not drawn),22.9%
7,COc1ccc(-c2csc(NC(=S)NC(=O)/C=C/c3ccco3)n2)cc1OC,74.2% (active)
8,CCCS(=O)(=O)c1c(S(=O)(=O)CCC)c2c(N)cccn2c1C(=O)c1ccc(Br)cc1,23.1%
9,O=C(CNc1cccc2ccccc12)N/N=C/c1ccc([N+](=O)[O-])o1,37.5%
10,COc1ccc(-c2cc(=O)[nH][nH]2)cc1,27.6%
11,S=C(NCc1ccc2c(c1)OCO2)Nc1ccc2nsnc2c1,25.4%
12,COc1ccc2c(c1)Cc1sc(NC(=O)c3ccco3)nc1-2,40.3%
13,N#Cc1c(-c2ccco2)cc(-c2cccnc2)nc1N,26.7%
14,Cn1c(=O)c(Nc2ccc(O)cc2)c2c3c(cccc31)C(=O)c1ccccc1-2,91.8% (active)
15,O=[N+]([O-])c1c(NCc2ccccc2)cc(N2CCc3ccccc3C2)c2nonc12,38.5%
16,O=C(Nc1cccc(N=Cc2cc(Br)cc(Br)c2O)c1)c1ccco1,24.9%
17,Cc1ccc(-n2nc(C)c3c2OC(N)=C(C#N)C3c2ccoc2)cc1 (stereo not drawn),69% (active)
18,O=C(NC1(O)C(=O)c2ccccc2C1=O)c1c(Cl)cccc1Cl,101% (active)
19,Oc1ccc(C=Nc2cccc3ncccc23)c(O)c1,27.7%
20,Cc1ccc(/C=C2\SC(=S)N(c3cccnc3)C2=O)o1,33.6%
21,Nc1ccc(Br)c2cccnc12,49% (active)
